Test results taken from the supplement of paper PMC11006884.
About 6,500 targets were measured; listed, in parts, are those with a hit and a random draw of the rest. About 2% of all pairs of compound and target were hits. Unmarked numbers belong to inactive results.

compound: COC(=O)C#Cc1ccccc1 [methyl 3-phenylpropiolate]; assay: log2 ratio of iodoacetamide-alkyne labeling of the cysteine site, DMSO over compound (competition); higher = stronger covalent engagement of the cysteine by the compound, active = 1 or more; details: 500 µM; treatment time 1 h; system: HEK293T cell lysate
Summary of the method: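 Three replicates, each with duplicate channels, were prepared from HEK293T lysate (2 mg/mL) treated with vehicle or electrophile at 500 µM for 1 h at ambient temperature. Iodoacetamide alkyne was then applied for 1 h, and samples were clicked to sCIP-TMT reagents, pooled, trypsin-digested overnight at 37 °C, enriched on streptavidin, acid-eluted and analysed on Orbitrap Eclipse LC-MS/MS with FAIMS, with FragPipe quantification. The log2 competition ratio per cysteine is the mean control-channel divided by the mean compound-channel reporter intensity. Cysteines quantified in only one replicate were left out.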

Chain of UniProt P98194 (P98194 whole entry, looked up): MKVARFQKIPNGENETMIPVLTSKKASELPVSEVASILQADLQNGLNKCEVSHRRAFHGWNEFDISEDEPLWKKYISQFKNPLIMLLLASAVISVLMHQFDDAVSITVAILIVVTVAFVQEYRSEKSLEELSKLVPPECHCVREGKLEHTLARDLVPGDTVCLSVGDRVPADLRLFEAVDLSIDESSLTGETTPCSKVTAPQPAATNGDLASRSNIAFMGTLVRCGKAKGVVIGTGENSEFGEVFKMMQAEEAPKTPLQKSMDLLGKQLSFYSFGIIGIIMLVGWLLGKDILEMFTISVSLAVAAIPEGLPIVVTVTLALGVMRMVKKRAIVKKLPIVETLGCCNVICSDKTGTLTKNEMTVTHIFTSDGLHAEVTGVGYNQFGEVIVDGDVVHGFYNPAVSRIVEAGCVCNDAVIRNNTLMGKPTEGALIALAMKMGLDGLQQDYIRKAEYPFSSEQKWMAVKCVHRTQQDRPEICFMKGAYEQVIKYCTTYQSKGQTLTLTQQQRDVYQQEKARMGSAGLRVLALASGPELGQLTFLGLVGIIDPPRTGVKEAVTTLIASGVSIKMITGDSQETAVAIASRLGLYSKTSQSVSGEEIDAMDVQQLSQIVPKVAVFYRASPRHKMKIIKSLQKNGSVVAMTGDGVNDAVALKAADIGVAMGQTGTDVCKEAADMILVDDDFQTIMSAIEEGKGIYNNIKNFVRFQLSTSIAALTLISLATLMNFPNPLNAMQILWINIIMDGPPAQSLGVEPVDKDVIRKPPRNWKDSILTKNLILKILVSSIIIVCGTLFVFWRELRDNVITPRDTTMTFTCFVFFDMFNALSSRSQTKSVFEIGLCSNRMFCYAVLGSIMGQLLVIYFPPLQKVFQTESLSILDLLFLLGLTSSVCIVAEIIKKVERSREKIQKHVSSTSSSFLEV
Chain of UniProt Q12834 (Q12834 whole entry): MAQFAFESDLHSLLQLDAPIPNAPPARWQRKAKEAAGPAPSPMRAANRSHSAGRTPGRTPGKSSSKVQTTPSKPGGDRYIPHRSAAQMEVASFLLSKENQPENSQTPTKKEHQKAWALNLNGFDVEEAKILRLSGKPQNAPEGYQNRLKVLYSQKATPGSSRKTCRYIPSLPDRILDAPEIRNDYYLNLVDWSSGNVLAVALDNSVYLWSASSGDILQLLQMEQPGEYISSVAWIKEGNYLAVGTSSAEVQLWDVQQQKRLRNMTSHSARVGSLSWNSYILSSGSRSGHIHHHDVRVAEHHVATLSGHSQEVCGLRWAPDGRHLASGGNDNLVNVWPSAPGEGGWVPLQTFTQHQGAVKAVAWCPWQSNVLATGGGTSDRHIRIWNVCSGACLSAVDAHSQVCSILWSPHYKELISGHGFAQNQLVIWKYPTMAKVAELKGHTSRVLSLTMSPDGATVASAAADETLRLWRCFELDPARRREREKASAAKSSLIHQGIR
Chain of UniProt Q01581 (Q01581 whole entry, looked up): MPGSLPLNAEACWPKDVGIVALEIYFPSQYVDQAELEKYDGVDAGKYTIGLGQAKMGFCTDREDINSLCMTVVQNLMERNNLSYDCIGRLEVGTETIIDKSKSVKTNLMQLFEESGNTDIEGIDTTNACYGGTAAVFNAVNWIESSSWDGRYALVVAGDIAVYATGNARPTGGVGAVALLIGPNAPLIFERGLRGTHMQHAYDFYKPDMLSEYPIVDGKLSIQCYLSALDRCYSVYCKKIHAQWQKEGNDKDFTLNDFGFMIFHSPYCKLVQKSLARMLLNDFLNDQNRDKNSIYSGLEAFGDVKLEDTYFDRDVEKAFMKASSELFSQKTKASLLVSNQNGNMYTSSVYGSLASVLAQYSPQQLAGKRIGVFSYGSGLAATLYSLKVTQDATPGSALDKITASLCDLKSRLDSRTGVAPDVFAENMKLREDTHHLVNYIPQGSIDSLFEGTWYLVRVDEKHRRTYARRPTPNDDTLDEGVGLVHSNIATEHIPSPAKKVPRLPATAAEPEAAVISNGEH
Chain of UniProt Q5JRX3 (Q5JRX3 whole entry, looked up): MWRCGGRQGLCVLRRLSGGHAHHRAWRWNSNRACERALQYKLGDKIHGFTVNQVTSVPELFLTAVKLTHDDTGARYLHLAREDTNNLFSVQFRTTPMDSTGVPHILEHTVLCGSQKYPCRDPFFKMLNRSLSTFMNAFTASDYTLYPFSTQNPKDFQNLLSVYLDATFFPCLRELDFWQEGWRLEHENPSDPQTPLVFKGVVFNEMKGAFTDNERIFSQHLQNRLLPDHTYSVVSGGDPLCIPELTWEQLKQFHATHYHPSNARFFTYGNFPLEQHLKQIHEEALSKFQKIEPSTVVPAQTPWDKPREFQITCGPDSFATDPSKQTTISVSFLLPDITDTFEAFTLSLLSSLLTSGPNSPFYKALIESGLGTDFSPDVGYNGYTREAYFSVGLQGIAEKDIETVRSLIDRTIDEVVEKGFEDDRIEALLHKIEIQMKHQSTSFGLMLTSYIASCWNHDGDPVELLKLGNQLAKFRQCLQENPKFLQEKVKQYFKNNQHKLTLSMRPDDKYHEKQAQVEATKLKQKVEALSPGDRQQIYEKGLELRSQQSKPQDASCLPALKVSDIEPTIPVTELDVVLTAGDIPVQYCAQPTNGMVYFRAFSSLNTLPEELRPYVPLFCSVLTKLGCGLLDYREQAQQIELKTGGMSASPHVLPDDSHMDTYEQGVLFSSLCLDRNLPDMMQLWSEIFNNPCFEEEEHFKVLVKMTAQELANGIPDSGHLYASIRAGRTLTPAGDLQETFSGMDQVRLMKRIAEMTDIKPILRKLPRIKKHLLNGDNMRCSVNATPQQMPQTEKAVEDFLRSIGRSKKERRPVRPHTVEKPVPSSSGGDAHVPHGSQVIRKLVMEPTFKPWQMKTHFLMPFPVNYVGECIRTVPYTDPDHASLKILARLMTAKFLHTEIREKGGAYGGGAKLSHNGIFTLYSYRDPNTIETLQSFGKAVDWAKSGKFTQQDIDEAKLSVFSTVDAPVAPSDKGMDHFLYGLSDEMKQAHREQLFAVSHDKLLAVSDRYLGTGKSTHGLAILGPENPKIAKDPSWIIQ
Chain of UniProt Q16134 (Q16134 whole entry, looked up): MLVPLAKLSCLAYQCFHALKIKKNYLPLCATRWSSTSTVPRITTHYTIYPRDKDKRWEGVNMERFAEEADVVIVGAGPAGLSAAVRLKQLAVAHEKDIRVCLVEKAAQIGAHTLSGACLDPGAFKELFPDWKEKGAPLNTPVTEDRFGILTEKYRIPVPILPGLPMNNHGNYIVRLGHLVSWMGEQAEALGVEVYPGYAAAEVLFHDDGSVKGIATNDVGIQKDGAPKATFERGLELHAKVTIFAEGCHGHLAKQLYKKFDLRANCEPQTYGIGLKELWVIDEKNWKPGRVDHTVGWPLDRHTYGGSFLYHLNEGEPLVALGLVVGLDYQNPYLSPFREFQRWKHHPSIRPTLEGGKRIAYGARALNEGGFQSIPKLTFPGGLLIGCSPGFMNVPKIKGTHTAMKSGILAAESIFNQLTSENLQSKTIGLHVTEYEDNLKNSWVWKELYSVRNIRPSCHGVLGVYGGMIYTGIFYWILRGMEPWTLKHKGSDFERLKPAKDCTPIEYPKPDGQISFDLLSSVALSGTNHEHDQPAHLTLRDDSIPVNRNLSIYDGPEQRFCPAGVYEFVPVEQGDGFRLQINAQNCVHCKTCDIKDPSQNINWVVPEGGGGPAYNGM
Chain of UniProt P56192 (P56192 whole entry, looked up): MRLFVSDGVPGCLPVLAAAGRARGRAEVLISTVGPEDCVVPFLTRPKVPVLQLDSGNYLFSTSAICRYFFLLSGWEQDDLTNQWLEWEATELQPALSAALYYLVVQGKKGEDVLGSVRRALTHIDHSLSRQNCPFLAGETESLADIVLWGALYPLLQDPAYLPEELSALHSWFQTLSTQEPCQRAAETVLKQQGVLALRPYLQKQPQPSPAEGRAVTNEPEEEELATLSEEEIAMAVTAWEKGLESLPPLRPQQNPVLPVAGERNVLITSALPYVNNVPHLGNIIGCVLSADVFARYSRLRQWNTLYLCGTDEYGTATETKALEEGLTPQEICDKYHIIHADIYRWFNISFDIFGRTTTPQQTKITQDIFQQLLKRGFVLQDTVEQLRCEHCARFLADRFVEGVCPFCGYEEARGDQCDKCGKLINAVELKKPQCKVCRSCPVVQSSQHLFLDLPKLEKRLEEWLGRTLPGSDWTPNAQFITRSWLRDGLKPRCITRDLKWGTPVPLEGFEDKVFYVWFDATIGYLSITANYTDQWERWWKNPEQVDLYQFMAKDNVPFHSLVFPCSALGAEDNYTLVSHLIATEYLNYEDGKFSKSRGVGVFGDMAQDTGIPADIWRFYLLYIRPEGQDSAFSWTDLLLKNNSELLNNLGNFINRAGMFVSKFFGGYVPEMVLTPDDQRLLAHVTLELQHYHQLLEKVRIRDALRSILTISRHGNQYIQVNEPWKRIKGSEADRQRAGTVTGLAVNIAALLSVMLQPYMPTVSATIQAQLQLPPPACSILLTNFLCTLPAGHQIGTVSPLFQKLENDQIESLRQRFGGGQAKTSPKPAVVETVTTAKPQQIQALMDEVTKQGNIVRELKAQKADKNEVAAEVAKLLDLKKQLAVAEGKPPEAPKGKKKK
Chain of UniProt Q15024 (Q15024 whole entry): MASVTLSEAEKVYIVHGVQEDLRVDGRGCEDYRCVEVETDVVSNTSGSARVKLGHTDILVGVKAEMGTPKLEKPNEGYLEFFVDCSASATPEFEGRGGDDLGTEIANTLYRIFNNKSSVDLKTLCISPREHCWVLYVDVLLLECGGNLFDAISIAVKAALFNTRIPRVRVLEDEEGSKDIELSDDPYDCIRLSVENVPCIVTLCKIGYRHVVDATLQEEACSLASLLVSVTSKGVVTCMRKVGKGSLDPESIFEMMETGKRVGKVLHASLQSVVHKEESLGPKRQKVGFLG
Chain of UniProt Q2TAA2 (Q2TAA2 whole entry, looked up): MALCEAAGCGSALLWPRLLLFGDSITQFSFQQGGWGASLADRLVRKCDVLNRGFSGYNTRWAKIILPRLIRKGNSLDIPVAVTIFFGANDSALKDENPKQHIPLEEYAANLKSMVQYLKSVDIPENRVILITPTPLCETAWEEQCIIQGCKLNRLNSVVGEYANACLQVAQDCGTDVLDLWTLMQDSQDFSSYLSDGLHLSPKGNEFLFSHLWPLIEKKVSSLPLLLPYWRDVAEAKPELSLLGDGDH

Target	log2 ratio of iodoacetamide-alkyne labeling
UniProt P83731_C6	0.668
OGDH C802 (UniProt Q02218)	-0.0839
RRP12 C261 (UniProt Q5JTH9)	0.53
UniProt Q02930_C80	1.09 (active)
CDC20 C364 (UniProt Q12834)	1.22 (active)
HMGCS1 C86 (UniProt Q01581)	0.0742
UniProt P61978_C184	0.0026
SEC23B C767 (UniProt Q15437)	0.00601
ILK C346 (UniProt Q13418)	1.8 (active)
USP10 C254 (UniProt Q14694)	0.49
UniProt Q02040_C549	1.74 (active)
UniProt Q5H9L4_C158	1.09 (active)
EXOSC7 C85 (UniProt Q15024)	-0.0747
DIP2A C6 (UniProt Q14689)	1.75 (active)
YARS C250 (UniProt P54577)	0.0441
LMNB2 C212 (UniProt Q03252)	0.214
PITRM1 C780 (UniProt Q5JRX3)	0.31
UniProt P60709_C217	0.0537

Target	log2 ratio of iodoacetamide-alkyne labeling
UniProt Q02750_C376	-0.129
UniProt Q15365_C194	1.08 (active)
TCOF1 C1298 (UniProt Q13428)	0.666
IAH1 C9 (UniProt Q2TAA2)	2.43 (active)
MARS C12 (UniProt P56192)	0.428
ERCC6L C356 (UniProt Q2NKX8)	0.193
DOCK11 C409 (UniProt Q5JSL3)	-0.0544
UniProt Q14574_C804	0.812
GFPT1 C55 (UniProt Q06210)	0.387
UniProt Q15365_C158	0.366
PPP2R5D C17 (UniProt Q14738)	0.818
NCAPD2 C1249 (UniProt Q15021)	0.179
UniProt Q08170_C115	-0.0754
ACTR3 C12 (UniProt P61158)	0.212
ETFDH C561 (UniProt Q16134)	0.595
ATP2C1 C162 (UniProt P98194)	0.0772
RRP1B C628 (UniProt Q14684)	0.838
KIF11 C450 (UniProt P52732)	0.0207
